# The supplement of paper PMC10037445
# Over roughly 2,900 compounds, “NF-kB SEAP reporter activity, fold change vs agonist alone” has its median near 0.99; the highest 2% begin near 2.6. This excerpt belongs to a sample that is enriched for the highest values.
# Tests used:
# RAW-Dual [1] = test: NF-kB SEAP reporter activity, fold change vs agonist alone; higher = enhanced NF-kB activity; details: cytotoxicity flag (confluency mask): not cytotoxic
# In short: (§1)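 Cytotoxic wells were those whose IncuCyte confluency was below 70% of agonist controls in both mask sets. The cells were RAW-Dual macrophages at 50,000 cells/well in DMEM on 384-well plates, dosed with 50 nL of library stock by pin tool, stimulated with a PRR agonist 1 h later, and kept at 37 °C, 5% CO2 for 20 hours. IRF and NF-κB reporter activity, as fold change over agonist-alone wells, came from supernatant read by QuantiLuc luminescence and QuantiBlue absorbance, respectively.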
# RAW-Dual [2] = test: NF-kB SEAP reporter activity, fold change vs agonist alone; cytotoxicity flag (confluency mask): not cytotoxic; higher = enhanced NF-kB activity
# In short: as §1
# [3] = library stock concentration (final ~1000-fold dilution): 10 mM, agonist: Imiquimod (TLR7) […]
# [4] = library stock concentration (final ~1000-fold dilution): 10 mM, agonist: MPLA (TLR4) […]
# [5] = agonist: ODN 1826 (TLR9) 0.5 ug/mL
# [6] = agonist: Pam2CSK4 (TLR2/6) 0.1 ug/mL
# [7] = agonist: Pam3CSK4 (TLR2/1) 0.1 ug/mL
smiles,measurement,setting,value
O=C1NC(=O)C(c2cnc3ccccn23)=C1c1cn2c3c(cc(F)cc13)CN(C(=O)N1CCCCC1)CC2,NF-kB SEAP reporter activity,RAW-Dual [1]; [3],2.62
same,NF-kB SEAP reporter activity,RAW-Dual [1]; [4],2.43
O=C1NC(=O)C(c2cnc3ccccn23)=C1c1cn2c3c(cc(F)cc13)CN(C(=O)N1CCCCC1)CC2 (library stock concentration (final ~1000-fold dilution): 10 mM),NF-kB SEAP reporter activity,RAW-Dual [2]; agonist: LPS (TLR4) 0.1 ug/mL,3.19
same,NF-kB SEAP reporter activity,RAW-Dual [2]; [5],2.72
same,NF-kB SEAP reporter activity,RAW-Dual [2]; [6],1.42
same,NF-kB SEAP reporter activity,RAW-Dual [2]; [7],1.84
CC(C(=O)Nc1ccc(Cl)cc1)C1CCC(c2ccnc3ccc(F)cc23)CC1 (stereo unspecified),NF-kB SEAP reporter activity,RAW-Dual [1]; [3],1.51
same,NF-kB SEAP reporter activity,RAW-Dual [1]; [4],1.55
CC(C(=O)Nc1ccc(Cl)cc1)C1CCC(c2ccnc3ccc(F)cc23)CC1 (stereo unspecified) (library stock concentration (final ~1000-fold dilution): 10 mM),NF-kB SEAP reporter activity,RAW-Dual [2]; agonist: LPS (TLR4) 0.1 ug/mL,0.974
same,NF-kB SEAP reporter activity,RAW-Dual [2]; [5],1.05
same,NF-kB SEAP reporter activity,RAW-Dual [2]; [6],0.52
same,NF-kB SEAP reporter activity,RAW-Dual [2]; [7],0.738
COc1ccc(CNCc2cccc3ccccc23)cc1.Cl (library stock concentration (final ~1000-fold dilution): 10 mM),NF-kB SEAP reporter activity,RAW-Dual [2]; agonist: LPS (TLR4) 0.1 ug/mL,1.45
same,NF-kB SEAP reporter activity,RAW-Dual [2]; [5],0.82
same,NF-kB SEAP reporter activity,RAW-Dual [2]; [6],1.04
same,NF-kB SEAP reporter activity,RAW-Dual [2]; [7],1.06
COc1ccc(CNCc2cccc3ccccc23)cc1.Cl,NF-kB SEAP reporter activity,RAW-Dual [1]; [3],1.34
same,NF-kB SEAP reporter activity,RAW-Dual [1]; [4],1.44
COC1CC2CCC(C)C(O)(O2)C(=O)C(=O)N2CCCCC2C(=O)OC(C(C)CC2CCC(OCCO)C(OC)C2)CC(=O)C(C)C=C(C)C(O)C(OC)C(=O)C(C)CC(C)C=CC=CC=C1C (stereo unspecified),NF-kB SEAP reporter activity,RAW-Dual [1]; [3],1.77
same,NF-kB SEAP reporter activity,RAW-Dual [1]; [4],1.92
COC1CC2CCC(C)C(O)(O2)C(=O)C(=O)N2CCCCC2C(=O)OC(C(C)CC2CCC(O)C(OC)C2)CC(=O)C(C)C=C(C)C(O)C(OC)C(=O)C(C)CC(C)C=CC=CC=C1C (stereo unspecified),NF-kB SEAP reporter activity,RAW-Dual [1]; [3],1.44
same,NF-kB SEAP reporter activity,RAW-Dual [1]; [4],1.5
same,NF-kB SEAP reporter activity,"RAW-Dual [1]; library stock concentration (final ~1000-fold dilution): .1 mM, agonist: Imiquimod (TLR7) […]",1.35
same,NF-kB SEAP reporter activity,"RAW-Dual [1]; library stock concentration (final ~1000-fold dilution): .1 mM, agonist: MPLA (TLR4) […]",1.19
COC1CC2CCC(C)C(O)(O2)C(=O)C(=O)N2CCCCC2C(=O)OC(C(C)CC2CCC(O)C(OC)C2)CC(=O)C(C)C=C(C)C(O)C(OC)C(=O)C(C)CC(C)C=CC=CC=C1C (stereo unspecified) (library stock concentration (final ~1000-fold dilution): .1 mM),NF-kB SEAP reporter activity,RAW-Dual [2]; agonist: LPS (TLR4) 0.1 ug/mL,1.2
same,NF-kB SEAP reporter activity,RAW-Dual [2]; [5],1.31
same,NF-kB SEAP reporter activity,RAW-Dual [2]; [6],1.53
same,NF-kB SEAP reporter activity,RAW-Dual [2]; [7],1.44
COC1CC2CCC(C)C(O)(O2)C(=O)C(=O)N2CCCCC2C(=O)OC(C(C)CC2CCC(OC(=O)C(C)(CO)CO)C(OC)C2)CC(=O)C(C)C=C(C)C(O)C(OC)C(=O)C(C)CC(C)C=CC=CC=C1C (stereo unspecified) (library stock concentration (final ~1000-fold dilution): 10 mM),NF-kB SEAP reporter activity,RAW-Dual [2]; agonist: LPS (TLR4) 0.1 ug/mL,3.85
same,NF-kB SEAP reporter activity,RAW-Dual [2]; [5],3.11
same,NF-kB SEAP reporter activity,RAW-Dual [2]; [6],1.33
same,NF-kB SEAP reporter activity,RAW-Dual [2]; [7],2.09
COC1CC2CCC(C)C(O)(O2)C(=O)C(=O)N2CCCCC2C(=O)OC(C(C)CC2CCC(OCCO)C(OC)C2)CC(=O)C(C)C=C(C)C(O)C(OC)C(=O)C(C)CC(C)C=CC=CC=C1C (stereo unspecified) (library stock concentration (final ~1000-fold dilution): 10 mM),NF-kB SEAP reporter activity,RAW-Dual [2]; agonist: LPS (TLR4) 0.1 ug/mL,1.83
same,NF-kB SEAP reporter activity,RAW-Dual [2]; [5],1.7
same,NF-kB SEAP reporter activity,RAW-Dual [2]; [6],0.629
same,NF-kB SEAP reporter activity,RAW-Dual [2]; [7],0.915
COC1CC2CCC(C)C(O)(O2)C(=O)C(=O)N2CCCCC2C(=O)OC(C(C)CC2CCC(O)C(OC)C2)CC(=O)C(C)C=C(C)C(O)C(OC)C(=O)C(C)CC(C)C=CC=CC=C1C (stereo unspecified) (library stock concentration (final ~1000-fold dilution): 10 mM),NF-kB SEAP reporter activity,RAW-Dual [2]; agonist: LPS (TLR4) 0.1 ug/mL,1.57
same,NF-kB SEAP reporter activity,RAW-Dual [2]; [5],1.11
same,NF-kB SEAP reporter activity,RAW-Dual [2]; [6],0.536
same,NF-kB SEAP reporter activity,RAW-Dual [2]; [7],0.77
COC1CC2CCC(C)C(O)(O2)C(=O)C(=O)N2CCCCC2C(=O)OC(C(C)CC2CCC(OC(=O)C(C)(CO)CO)C(OC)C2)CC(=O)C(C)C=C(C)C(O)C(OC)C(=O)C(C)CC(C)C=CC=CC=C1C (stereo unspecified),NF-kB SEAP reporter activity,RAW-Dual [1]; [3],2.36
same,NF-kB SEAP reporter activity,RAW-Dual [1]; [4],2.41
NS(=O)(=O)c1ccccc1 (library stock concentration (final ~1000-fold dilution): 10 mM),NF-kB SEAP reporter activity,RAW-Dual [2]; agonist: LPS (TLR4) 0.1 ug/mL,1.04
same,NF-kB SEAP reporter activity,RAW-Dual [2]; [5],0.987
same,NF-kB SEAP reporter activity,RAW-Dual [2]; [6],1.07
same,NF-kB SEAP reporter activity,RAW-Dual [2]; [7],0.771
NS(=O)(=O)c1ccccc1,NF-kB SEAP reporter activity,RAW-Dual [1]; [4],1.11
C=CC1CN2CCC1CC2C(O)c1ccnc2ccc(OC)cc12.C=CC1CN2CCC1CC2C(O)c1ccnc2ccc(OC)cc12.O.O.O=S(=O)(O)O (stereo unspecified),NF-kB SEAP reporter activity,RAW-Dual [1]; [3],1.06
same,NF-kB SEAP reporter activity,RAW-Dual [1]; [4],0.931
C=CC1CN2CCC1CC2C(O)c1ccnc2ccc(OC)cc12.C=CC1CN2CCC1CC2C(O)c1ccnc2ccc(OC)cc12.O.O.O=S(=O)(O)O (stereo unspecified) (library stock concentration (final ~1000-fold dilution): 10 mM),NF-kB SEAP reporter activity,RAW-Dual [2]; agonist: LPS (TLR4) 0.1 ug/mL,1.16
same,NF-kB SEAP reporter activity,RAW-Dual [2]; [5],0.531
same,NF-kB SEAP reporter activity,RAW-Dual [2]; [6],1.35
same,NF-kB SEAP reporter activity,RAW-Dual [2]; [7],1.05
CN(C)Cc1ccc(S(=O)(=O)n2ccc(/C=C/C(=O)NO)c2)cc1 (library stock concentration (final ~1000-fold dilution): 10 mM),NF-kB SEAP reporter activity,RAW-Dual [2]; agonist: LPS (TLR4) 0.1 ug/mL,4.18
same,NF-kB SEAP reporter activity,RAW-Dual [2]; [5],0.95
same,NF-kB SEAP reporter activity,RAW-Dual [2]; [6],1.03
same,NF-kB SEAP reporter activity,RAW-Dual [2]; [7],0.94
CN(C)Cc1ccc(S(=O)(=O)n2ccc(/C=C/C(=O)NO)c2)cc1,NF-kB SEAP reporter activity,RAW-Dual [1]; [3],1.01
same,NF-kB SEAP reporter activity,RAW-Dual [1]; [4],0.905
CC1(Cn2ccnn2)C(C(=O)O)N2C(=O)CC2S1(=O)=O (stereo unspecified) (library stock concentration (final ~1000-fold dilution): 10 mM),NF-kB SEAP reporter activity,RAW-Dual [2]; agonist: LPS (TLR4) 0.1 ug/mL,0.971
same,NF-kB SEAP reporter activity,RAW-Dual [2]; [5],1.03
same,NF-kB SEAP reporter activity,RAW-Dual [2]; [6],0.946
same,NF-kB SEAP reporter activity,RAW-Dual [2]; [7],1.06
CC1(Cn2ccnn2)C(C(=O)O)N2C(=O)CC2S1(=O)=O (stereo unspecified),NF-kB SEAP reporter activity,RAW-Dual [1]; [3],1.06
same,NF-kB SEAP reporter activity,RAW-Dual [1]; [4],0.964
CC(C)Nc1cc(-c2c[nH]c(C(=O)NC(CO)c3cccc(Cl)c3)c2)c(Cl)cn1 (stereo unspecified),NF-kB SEAP reporter activity,RAW-Dual [1]; [3],0.128
same,NF-kB SEAP reporter activity,RAW-Dual [1]; [4],0.246
CC(C)Nc1cc(-c2c[nH]c(C(=O)NC(CO)c3cccc(Cl)c3)c2)c(Cl)cn1 (stereo unspecified) (library stock concentration (final ~1000-fold dilution): 10 mM),NF-kB SEAP reporter activity,RAW-Dual [2]; agonist: LPS (TLR4) 0.1 ug/mL,0.201
same,NF-kB SEAP reporter activity,RAW-Dual [2]; [5],0.189
same,NF-kB SEAP reporter activity,RAW-Dual [2]; [6],0.0811
same,NF-kB SEAP reporter activity,RAW-Dual [2]; [7],0.114
